Screen size: about 5,500 compounds; about 2,000 (36%) were called active. Roughly 18% stayed inconclusive and do not appear here. Rule as the data show it: active = normalized growth mostly below about 0.91 (no sharp cut-off); inconclusive = no clear call, values can overlap the other calls; inactive = mostly above about 0.92. The list shows a part of the results.
Test: chemical genetic growth profiling, strain panel (AID 1159580);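 also: tested at 20 µM; growth read once vehicle control cultures reached saturation at 30 °C; 1 = growth at the plate median or of vehicle wells; lower values mean less growth of the strain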
Details: growth OD
[1] = S. cerevisiae deletion strains, locus YAL040C, strain CLN3, active compounds read low
[2] = S. cerevisiae deletion strains, locus YCL061C, strain MRC1 (second series), active compounds read low
[3] = S. cerevisiae deletion strains, locus YDR363W, strain ESC2, active compounds read low
[4] = S. cerevisiae deletion strains, locus YER002W, strain NOP16, active compounds read low
[5] = S. cerevisiae deletion strains, locus YJR075W, strain HOC1, active compounds read low
[6] = S. cerevisiae deletion strains, locus YMR263W, strain SAP30, active compounds read low
[7] = S. cerevisiae deletion strains, locus YMR307W, strain GAS1, active compounds read low
[8] = S. cerevisiae deletion strains, locus YNL153C, strain GIM3, active compounds read low
[9] = S. cerevisiae deletion strains, locus YNL175C, strain NOP13, active compounds read low
[10] = S. cerevisiae deletion strains, locus YNL197C, strain WHI3, active compounds read low
[11] = S. cerevisiae deletion strains, locus YNL224C, strain SQS1, active compounds read low
[12] = S. cerevisiae deletion strains, locus YNL322C, strain KRE1, active compounds read low
[13] = S. cerevisiae deletion strains, locus YOR083W, strain WHI5 (second series), active compounds read low
[14] = S. cerevisiae deletion strains, locus YPL241C, strain CIN2, active compounds read low
[15] = S. cerevisiae deletion strains, locus YAL013W, strain DEP1, active compounds read low
[16] = S. cerevisiae deletion strains, locus YBR229C, strain ROT2, active compounds read low
[17] = S. cerevisiae deletion strains, locus YDL101C, strain DUN1, active compounds read low
[18] = S. cerevisiae deletion strains, locus YGR078C, strain PAC10, active compounds read low
[19] = S. cerevisiae deletion strains, locus YLR039C, strain RIC1, active compounds read low
[20] = S. cerevisiae deletion strains, locus YLR262C, strain YPT6, active compounds read low
[21] = S. cerevisiae deletion strains, locus YPL055C, strain LGE1, active compounds read low

Measured: normalized growth

NCC1OC(O[C@@H]2[C@H](O)C(OC3C(O)C(N)CC(N)C3OC3OC(CO)C(O)C(O)C3N)O[C@@H]2CO)C(N)C(O)C1O (stereo partly drawn)
inactive: [1] 1.07 | [2] 1 | [3] 1.02 | [4] 1.02 | [5] 1 | [6] 0.997 | [7] 1 | S. cerevisiae deletion strains, locus YNL128W, strain TEP1, active compounds read low 1.01 | [8] 1.03 | [9] 1.01 | [10] 1.01 | [11] 1.01 | [12] 0.993 | [13] 1.02 | [14] 1

CCc1cc2c(cc1C(=O)CC1(O)C(=O)Nc3ccc(Br)cc31)C(C)(C)CCC2(C)C (stereo not drawn)
inactive: [15] 1.01 | [16] 1.01 | S. cerevisiae deletion strains, locus YCL061C, strain MRC1, active compounds read low 1.02 | [17] 1.02 | S. cerevisiae deletion strains, locus YDL134C, strain PPH21, active compounds read low 1.01 | S. cerevisiae deletion strains, locus YDR150W, strain NUM1, active compounds read low 0.953 | S. cerevisiae deletion strains, locus YEL061C, strain CIN8, active compounds read low 0.978 | [18] 1.02 | S. cerevisiae deletion strains, locus YHR030C, strain SLT2, active compounds read low 1.02 | S. cerevisiae deletion strains, locus YHR087W, strain rtc3, active compounds read low 0.961 | S. cerevisiae deletion strains, locus YJR043C, strain POL32, active compounds read low 1.01 | [5] 0.979 | [19] 1.03 | S. cerevisiae deletion strains, locus YLR058C, strain SHM2 (second series), active compounds read low 1.01 | S. cerevisiae deletion strains, locus YLR085C, strain ARP6, active compounds read low 1.02 | [20] 1.01 | S. cerevisiae deletion strains, locus YML094W, strain GIM5, active compounds read low 0.997 | S. cerevisiae deletion strains, locus YMR219W, strain ESC1, active compounds read low 1 | [6] 1.06 | [7] 0.959 | [8] 1.01 | S. cerevisiae deletion strains, locus YNL298W, strain CLA4 (second series), active compounds read low 0.998 | [12] 1.01 | S. cerevisiae deletion strains, locus YNR030W, strain Alg12, active compounds read low 1.01 | [21] 0.921 | [14] 1.02 | S. cerevisiae deletion strains, locus YPR135W, strain CTF4, active compounds read low 1.06

CC(C)C(=O)c1c(C(C)C)nn2ccccc12
inactive: [15] 0.972 | [1] 1.06 | [2] 0.985 | [3] 0.995 | [4] 0.983 | [18] 0.984 | S. cerevisiae deletion strains, locus YGR229C, strain SMI1, active compounds read low 0.942 | [5] 0.991 | [9] 0.985 | [10] 0.985 | [11] 0.962 | [12] 0.985 | [13] 0.936 | [21] 0.967

CC1=CCC2C3(C)C1=CC(=O)OC3CC1C(C)(C)CC(O)C(O)C12C (stereo not drawn)
inactive: S. cerevisiae deletion strains, locus YBR021W, strain FUR4, active compounds read low 0.993 | [16] 1.02 | S. cerevisiae deletion strains, locus YCL029C, strain bik1, active compounds read low 1 | S. cerevisiae deletion strains, locus YDL035C, strain GPR1, active compounds read low 1.06 | S. cerevisiae deletion strains, locus YDL074C, strain BRE1, active compounds read low 1.07 | [17] 1.01 | S. cerevisiae deletion strains, locus YDL185W, strain tfp1, active compounds read low 0.996 | S. cerevisiae deletion strains, locus YDL192W, strain arf1, active compounds read low 1.01 | S. cerevisiae deletion strains, locus YDR101C, strain arx1, active compounds read low 1.02 | S. cerevisiae deletion strains, locus YDR162C, strain NBP2, active compounds read low 1.02 | S. cerevisiae deletion strains, locus YDR318W, strain mcm21, active compounds read low 0.981 | S. cerevisiae deletion strains, locus YDR388W, active compounds read low 0.994 | S. cerevisiae deletion strains, locus YDR502C, strain sam2, active compounds read low 0.998 | S. cerevisiae deletion strains, locus YER110C, active compounds read low 0.991 | S. cerevisiae deletion strains, locus YER155C, strain BEM2, active compounds read low 1 | S. cerevisiae deletion strains, locus YER167W, strain BCK2, active compounds read low 1.03 | S. cerevisiae deletion strains, locus YGL078C, strain dbp3, active compounds read low 1 | S. cerevisiae deletion strains, locus YGL086W, strain mad1, active compounds read low 0.995 | S. cerevisiae deletion strains, locus YGL248W, strain PDE1, active compounds read low 1.01 | S. cerevisiae deletion strains, locus YGR135W, strain pre9, active compounds read low 0.979 | S. cerevisiae deletion strains, locus YGR252W, strain gcn5, active compounds read low 0.96 | S. cerevisiae deletion strains, locus YHR079C, strain IRE1 (second series), active compounds read low 0.989 | S. cerevisiae deletion strains, locus YHR094C, strain hxt1, active compounds read low 0.99 | S. cerevisiae deletion strains, locus YHR129C, strain ARP1, active compounds read low 1.01 | S. cerevisiae deletion strains, locus YHR200W, strain rpn10, active compounds read low 0.983 | S. cerevisiae deletion strains, locus YIL066C, strain RNR3, active compounds read low 1.05 | S. cerevisiae deletion strains, locus YIL073C, strain SPO22, active compounds read low 1 | S. cerevisiae deletion strains, locus YIL125W, strain kgd1, active compounds read low 1.01 | S. cerevisiae deletion strains, locus YIR030C, strain dcg1, active compounds read low 0.986 | S. cerevisiae deletion strains, locus YJL095W, strain BCK1, active compounds read low 1.03 | S. cerevisiae deletion strains, locus YJL134W, strain LCB3, active compounds read low 1.01 | S. cerevisiae deletion strains, locus YJL168C, strain set2, active compounds read low 0.991 | S. cerevisiae deletion strains, locus YJL187C, strain SWE1 (second series), active compounds read low 1 | S. cerevisiae deletion strains, locus YKL009W, strain mrt4, active compounds read low 1.05 | S. cerevisiae deletion strains, locus YKL068W, active compounds read low 0.993 | S. cerevisiae deletion strains, locus YKL085W, strain MDH1 (second series), active compounds read low 0.991 | S. cerevisiae deletion strains, locus YKL085W, strain MDH1, active compounds read low 0.991 | S. cerevisiae deletion strains, locus YKL190W, strain CNB1, active compounds read low 1.01 | S. cerevisiae deletion strains, locus YKR001C, strain vps1, active compounds read low 1.02 | [19] 1.12 | S. cerevisiae deletion strains, locus YLR058C, strain SHM2, active compounds read low 1.04 | S. cerevisiae deletion strains, locus YLR102C, strain apc9, active compounds read low 0.991 | [20] 1.17 | S. cerevisiae deletion strains, locus YLR268W, strain sec22, active compounds read low 1.03 | S. cerevisiae deletion strains, locus YLR330W, strain CHS5, active compounds read low 1.01 | S. cerevisiae deletion strains, locus YLR371W, strain rom2, active compounds read low 1 | S. cerevisiae deletion strains, locus YLR418C, strain cdc73, active compounds read low 0.97 | S. cerevisiae deletion strains, locus YML016C, strain PPZ1, active compounds read low 1.01 | S. cerevisiae deletion strains, locus YML032C, strain rad52, active compounds read low 1 | S. cerevisiae deletion strains, locus YML124C, strain tub3, active compounds read low 0.993 | S. cerevisiae deletion strains, locus YMR078C, strain ctf18, active compounds read low 0.99 | S. cerevisiae deletion strains, locus YMR223W, strain ubp8, active compounds read low 0.989 | [6] 1.01 | [7] 1.09 | S. cerevisiae deletion strains, locus YNL067W, strain RPL9B, active compounds read low 0.997 | [8] 1.01 | S. cerevisiae deletion strains, locus YNL233W, strain BNI4, active compounds read low 0.999 | S. cerevisiae deletion strains, locus YNL250W, strain rad50, active compounds read low 0.962 | S. cerevisiae deletion strains, locus YNL271C, strain bni1, active compounds read low 1 | S. cerevisiae deletion strains, locus YNL298W, strain CLA4, active compounds read low 1.01 | S. cerevisiae deletion strains, locus YNL307C, strain MCK1, active compounds read low 0.999 | S. cerevisiae deletion strains, locus YNR052C, strain pop2, active compounds read low 0.998 | S. cerevisiae deletion strains, locus YOL012C, strain htz1 0.612 | S. cerevisiae deletion strains, locus YOL147C, strain pex11, active compounds read low 0.998 | S. cerevisiae deletion strains, locus YOR061W, strain CKA2, active compounds read low 1.06 | S. cerevisiae deletion strains, locus YOR069W, strain VPS5, active compounds read low 1.01 | S. cerevisiae deletion strains, locus YOR136W, strain idh2, active compounds read low 0.996 | S. cerevisiae deletion strains, locus YOR144C, strain elg1, active compounds read low 1 | S. cerevisiae deletion strains, locus YOR184W, strain ser1, active compounds read low 1.04 | S. cerevisiae deletion strains, locus YOR316C, strain cot1, active compounds read low 0.989 | [14] 1.01 | S. cerevisiae deletion strains, locus YPR119W, strain clb2, active compounds read low 0.987 | S. cerevisiae deletion strains, locus YPR141C, strain kar3, active compounds read low 1 | S. cerevisiae deletion strains, locus YPR163C, strain tif3, active compounds read low 1 | S. cerevisiae deletion strains, locus YPR167C, strain met16, active compounds read low 0.985 | S. cerevisiae deletion strains, strain wtn01, active compounds read low 1.01 | S. cerevisiae strains, strain wild type, active compounds read low 1.04
